Compound activity deposited in PubChem BioAssay by several laboratories.
The list is not random: actives were taken first. Their share in the collection is about 9.3%.
Fluor 339 460: intrinsic fluorescence of library compounds, ex339/em460 – biochemical, MLSMR library, data from DPM-DC assay, artefact control, profiling panel; fluorescence fold increase at 10 µM; 65,000 compounds, 5.5% hits; compound autofluorescence, ex339/em460 nm, NADH buffer; hits give high values; 1 = no-compound wells, NADH background;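 active = at 10 µM, mean starting fluorescence two-fold or more over control wells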;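 note: signal is the first read of a kinetic run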
M1 agonist: M1 muscarinic receptor agonists, primary screen, CHO-M1 cells, Fluo-4 calcium, agonist mode; Fluo-4 calcium fluorescence; hits give high values; B-score at 10 µM; 64,000 compounds, 3% hits;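 active = fluorescence rise, raw or as B-score row- and column-corrected plate score, outside the 99.7% band of its plate's samples, either direction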
M1 antagonist: antagonists of rat M1 muscarinic receptor; CHO-M1 cells, Fluo-4 calcium, ACh EC80 antagonist mode; hits give low values; 64,000 compounds, 3.4% hits; B-score at 10 µM; AID 628, 2007;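 active = calcium fluorescence response, raw or row-and-column corrected B-score, differing from the plate sample mean either way at a set confidence level, mostly lower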
Target sequence (P08482 whole entry, looked up): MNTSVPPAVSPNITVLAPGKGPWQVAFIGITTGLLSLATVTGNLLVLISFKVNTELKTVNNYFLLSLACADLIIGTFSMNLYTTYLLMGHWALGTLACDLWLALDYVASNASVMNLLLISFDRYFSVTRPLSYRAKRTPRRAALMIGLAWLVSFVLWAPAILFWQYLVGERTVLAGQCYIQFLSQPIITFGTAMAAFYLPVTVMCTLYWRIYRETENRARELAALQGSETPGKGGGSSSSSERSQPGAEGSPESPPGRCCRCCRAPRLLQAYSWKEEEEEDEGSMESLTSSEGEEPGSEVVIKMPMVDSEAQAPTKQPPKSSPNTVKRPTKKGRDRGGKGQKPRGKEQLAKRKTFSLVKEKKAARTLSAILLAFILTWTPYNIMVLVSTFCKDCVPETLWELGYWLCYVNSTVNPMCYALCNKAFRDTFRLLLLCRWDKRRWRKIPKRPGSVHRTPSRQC
A340 absorber: compound light absorbance at 340 nm, profiling panel, artefact control, biochemical, MLSMR library, data from PS, PMK, MK assays. compound absorbance at 340 nm, fold over control. fold change at 10 µM. 65,000 tested, under 10 active;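 active = at 10 µM dose, initial 340 nm absorbance at least 2 fold that of control wells; inactive = change under 2 fold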;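 note: initial absorbance extrapolated from kinetic A340 decline of NADH oxidation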
mHtt clearance: clearance of mutant huntingtin inclusions, primary screen, imaging, HeLa Exon1htt(103Q)mCFP, confocal imaging; aggregate imaging; zero = plate's median compound well; inhibition, % at 1.5 µM; 47,000 compounds, 0.42% hits;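 active = inhibition of aggregate fluorescence above about 70%, also judged a hit by eye on the cell image, limit read from the data, passing the limit was not always enough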;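 note: cells exposed to compound for three days before fixation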
NADH enzymes: inhibitors of PK/LDH coupling enzymes, profiling panel, artefact control, biochemical, MLSMR library; 65,000 compounds, 0.02% hits; coupled PK/LDH NADH assays, four targets; IC50, µM (titrated, usually from 10 µM), for the others: top-dose inhibition;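 active = single-dose screening hits from any of four coupled enzyme assays that gave an IC50 when retested across doses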;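 note: the DPM-DC format reads NADH fluorescence rather than 340 nm absorbance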
An asterisk follows results filed as active.

`CCN1C(=O)CSc2ccc(C(=O)NCCCN3CCOCC3)cc21` gave Fluor 339 460 1.07, M1 agonist 0.12, M1 antagonist -0.811, A340 absorber 0.99, mHtt clearance 8.7 and NADH enzymes 6.0%.
For N#Cc1nc(-c2ccc(F)cc2)oc1NCCN1CCOCC1 the results were Fluor 339 460 2.14*, M1 agonist -0.79, M1 antagonist -0.025, A340 absorber 1.05, mHtt clearance -11.3 and NADH enzymes 6.0%.
`Cn1cnc2c1c(=O)n(CC(O)CO)c(=O)n2C` (configuration not stated) gave Fluor 339 460 1.13, M1 agonist 0.371, M1 antagonist 0.084, A340 absorber 1.03, mHtt clearance 36.7 and NADH enzymes 5.0%.
Screening CCOC(=O)CC(=O)CSc1nc(N)c(C#N)c(-c2ccc(F)cc2)c1C#N returned Fluor 339 460 1.11, M1 agonist 0.394, M1 antagonist 0.669, A340 absorber 1.09 and NADH enzymes 9.0%.
For COc1ccc2[nH]c(=O)c(CN(CCc3ccccc3)Cc3nnnn3CC3CCCO3)cc2c1 (configuration not stated) the results were Fluor 339 460 2.52*, M1 agonist 1.89, M1 antagonist -0.455, A340 absorber 1.08 and NADH enzymes 10.0%.
For C=CCn1nnnc1SCC(=O)Nc1cccc(OC)c1 the results were Fluor 339 460 1.15, M1 agonist -0.661, M1 antagonist 11*, A340 absorber 1.07 and NADH enzymes 6.0%.
Screening CC1(C)CC(=O)C2=C(C1)OC(N)=C(C#N)C2Cc1ccccc1 (configuration not stated) returned Fluor 339 460 1.06, M1 agonist -0.801, M1 antagonist 1.13, A340 absorber 1.03, mHtt clearance -38.7 and NADH enzymes 2.0%.
`c1ccc2c(c1)CCN(CCCNc1nc3ccccc3n3cnnc13)C2` gave Fluor 339 460 1.15, M1 agonist 0.0193, M1 antagonist -1.57, A340 absorber 1.05, mHtt clearance -33.7 and NADH enzymes 1.0%.
`Cn1c(N)c(C(=O)c2cc(-c3ccccn3)nc3ccccc23)c(=O)[nH]c1=O` gave Fluor 339 460 1.02, M1 agonist -0.273, M1 antagonist 0.19, A340 absorber 1.05 and NADH enzymes 10.0%.
CC1CC(C)CN(CCCNC(=O)c2ccc3c(c2)NC(=O)C(N2CCCCC2)S3)C1 (configuration not stated) was read as Fluor 339 460 1.08, M1 agonist -0.0199, M1 antagonist -0.878, A340 absorber 1, mHtt clearance 8.4 and NADH enzymes 1.0%.
`Cc1ccc(C2CC(c3ccccc3OC(F)F)Nc3ncnn32)cc1` (configuration not stated) gave Fluor 339 460 1.06, M1 agonist 0.835, M1 antagonist 1.3*, A340 absorber 1.01, mHtt clearance -21.2 and NADH enzymes 12.0%.
For COc1ccc(-c2nc(C#N)c(NCc3ccccc3Cl)o2)cc1OC the results were Fluor 339 460 3.95*, M1 agonist -0.0169, M1 antagonist 0.254, A340 absorber 1.02, mHtt clearance -0.4 and NADH enzymes 13.0%.
Screening CN1CCc2c(sc3c2c(=O)n(-c2ccccc2)c2nnc(SCc4ccccc4F)n32)C1 returned Fluor 339 460 1.23, M1 agonist -0.268, M1 antagonist -0.0259, A340 absorber 1.05 and NADH enzymes 4.0%.
CC(=O)Nc1ccc(S(=O)(=O)NCc2cn3c(C)csc3n2)cc1 was read as Fluor 339 460 1.05, M1 agonist 0.367, M1 antagonist 0.205, A340 absorber 1 and NADH enzymes 2.0%.
For c1cc2c(cc1Cn1cnnn1)OCO2 the results were Fluor 339 460 1.03, M1 agonist -0.0234, M1 antagonist 0.271, A340 absorber 0.97 and NADH enzymes 2.0%.
Screening CCc1nc2ccccc2n1Cc1cc(=O)n2cc(C)ccc2n1 returned Fluor 339 460 3.43*, M1 agonist 0.581, M1 antagonist -0.112, A340 absorber 1.11, mHtt clearance 37.4 and NADH enzymes 10.0%.
For Cc1c(C(=O)Nc2ccc3oc(-c4cccnc4)nc3c2)oc2ccccc12 the results were Fluor 339 460 3.81*, M1 agonist 1.65, M1 antagonist 0.0274, A340 absorber 1.14, mHtt clearance -65.1 and NADH enzymes 11.0%.
Screening c1ccc(Sc2nc(N3CCCCC3)nc(N3CCCCC3)n2)nc1 returned Fluor 339 460 1.15, M1 agonist 0.482, M1 antagonist 2.1*, A340 absorber 1.04 and NADH enzymes 5.0%.
Screening CCN(CC)c1ccc(/C=C2\C(=O)N(c3ccc([N+](=O)[O-])cc3)N=C2N2CCOCC2)cc1 returned mHtt clearance -2.4.
For CC(=O)Nc1cccc(OCC(=O)NS(=O)(=O)c2ccc(Cl)cc2)c1 the results were Fluor 339 460 1.07, M1 agonist 0.681, M1 antagonist -1.22, A340 absorber 1.03, mHtt clearance 1.4 and NADH enzymes 8.0%.
`CCC(C)NC(=O)c1ccccc1NS(=O)(=O)c1ccc(OC)c(OC)c1` (configuration not stated) gave Fluor 339 460 1.7, M1 agonist -0.338, M1 antagonist -0.278, A340 absorber 1.02, mHtt clearance 19.6 and NADH enzymes 8.0%.
`OC1CN=C2C=CC=CN2C1` (configuration not stated) gave Fluor 339 460 2.25*, M1 agonist -0.00583, M1 antagonist 0.422, A340 absorber 1.03, mHtt clearance -31.7 and NADH enzymes 13.0%.
O=c1[nH]c(-c2ccc(Cl)cc2)nc2c1cnn2-c1ccccc1 was read as Fluor 339 460 2.3*, M1 agonist 0.985, M1 antagonist 1.55, A340 absorber 1.06, mHtt clearance 20.8 and NADH enzymes 7.0%.
CCCCCn1c(CN2CCN(c3cc(Cl)ccc3C)CC2)nc2c1c(=O)[nH]c(=O)n2C was read as Fluor 339 460 1.16, M1 agonist 0.4, M1 antagonist 0.615, A340 absorber 1.01, mHtt clearance -31.2 and NADH enzymes 2.0%.
`CCn1c(-c2cc3ccccc3cc2O)n[nH]c1=S` gave mHtt clearance -10.9.
COc1ccc(CCNS(=O)(=O)c2ccc3c(c2)OCCO3)cc1 was read as Fluor 339 460 1.04, M1 agonist -1.06, M1 antagonist 0.0839, A340 absorber 0.98, mHtt clearance 10.3 and NADH enzymes 3.0%.
`Cc1ccc2cc3cc(C(=O)NCCC(C)C)oc3nc2c1` gave Fluor 339 460 5.06*, M1 agonist 0.332, M1 antagonist 0.3, A340 absorber 1.06 and NADH enzymes 2.0%.
For Cc1ccc(NC(=O)c2ocnc2C)cc1Cl the results were Fluor 339 460 0.97, M1 agonist -0.165, M1 antagonist 0.00372, A340 absorber 0.99, mHtt clearance 1.0 and NADH enzymes 7.0%.
